This is a sample that favours compounds with a hit; in the whole collection about 2.4% have one here.
Cruzain Triton: qHTS Assay for Promiscuous and Specific Inhibitors of Cruzain (with detergent); purified cruzain, Z-FR-AMC fluorescence, 0.01% Triton; Potency, µM, without a hit: max response, negative = inhibition, hits mostly inhibitors; 200,000 tested, 0.43% active; AID 1478, 2009;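 note: plate controls were neutral wells for no effect and buffer without enzyme for full effect; nearly all actives have a fitted effect of over 40% in size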
Target sequence (P25779 123-467 limits assumed): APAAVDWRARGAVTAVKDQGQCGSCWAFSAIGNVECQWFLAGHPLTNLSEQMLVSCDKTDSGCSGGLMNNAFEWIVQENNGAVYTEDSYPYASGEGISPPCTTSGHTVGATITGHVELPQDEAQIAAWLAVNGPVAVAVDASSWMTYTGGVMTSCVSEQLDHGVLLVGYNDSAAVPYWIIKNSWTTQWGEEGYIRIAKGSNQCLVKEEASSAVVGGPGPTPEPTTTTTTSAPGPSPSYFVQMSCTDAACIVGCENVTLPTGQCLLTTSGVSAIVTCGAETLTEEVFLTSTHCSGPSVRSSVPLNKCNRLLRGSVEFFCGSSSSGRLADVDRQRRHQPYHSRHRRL
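Sodium acetate buffer (100 mM, pH 5.5) containing 5 mM DTT and 0.01% Triton X-100 hosted 1.5 nM cruzain and test compound for 15 min at room temperature. Cleavage of 2 uM Z-FR-AMC was then tracked by fluorescence.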
Cruzain inh noDet: qHTS Assay for Promiscuous and Specific Inhibitors of Cruzain (without detergent). Cruzipain (Trypanosoma cruzi), P25779. purified cruzain, Z-FR-AMC fluorescence, no detergent. Potency, µM, inactives show max response, negative = inhibition, hits mostly inhibitors. 200,000 tested, 2.3% active;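 note: plate controls were enzyme without inhibitor for no effect and buffer without enzyme for full effect; nearly all actives have a fitted effect of over 40% in size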
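Purified cruzain at 1.5 nM, pre-incubated 15 min with compound at room temperature in 100 mM sodium acetate pH 5.5, 5 mM DTT, 0.00005% Triton X-100. Reaction started with 2 uM Z-FR-AMC; AMC fluorescence increase over 60 s gives rate.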
Active calls of the source: *; u = inconclusive. Calls come from the whole dose curve; as a rule, active = well fitted curve in the direction sought with a large enough effect; inconclusive = small, poorly fitted or top-dose-only effect, or another doubt; inactive = no such curve, though single readings can be large; an effect the other way counts as inactive or inconclusive. Potency is the fitted concentration of half-maximal effect.

SMILES	Cruzain Triton	Cruzain inh noDet
C[C@H](CN(C)C)C(O)(c1ccccc1)c1ccccc1	5.1%	2.9%
COc1ccc(OC)c(C(=O)c2c(N)c(-c3nc(-c4ccc(C)c(C)c4)cs3)c3ccccn23)c1	-1.9%	-6.0%
Cc1cccc(-c2nnc(SCC(=O)NC3CCCCC3)o2)c1	-2.4%	-0.9%
CCc1ccc(NC(=O)C2=C(C)C(=O)OC23CCCCC3)cc1	-1.2%	-7.0%
O=[N+]([O-])c1ccc(C2Nc3cccc4cccc(c34)N2)cc1	-0.8%	u
CC1CCN(S(=O)(=O)c2ccc3c(c2)N(CC(=O)NC(C)C)C(=O)CO3)CC1	-1.1%	-1.7%
Cc1cc(/C=C2/C(=N)N3C(c4ccccc4)=CSC3=NC2=O)c(C)n1-c1ccccc1	0.6%	3.98µM*
Cc1ccc(N2CCN(C(=O)c3c(C)oc4ncnc(N5CCCCC5)c34)CC2)c(C)c1	-0.4%	13.2%
Oc1ccc(C2Nc3cccc4cccc(c34)N2)c(O)c1	u	15.8µM*
COc1ccc(Cl)cc1N1Cc2ccccc2C1	-4.0%	25.1µM*
O=[N+]([O-])c1cc2c(c(CSc3nnc4ccccn34)c1)OCOC2	-2.6%	-0.2%
Cc1ccc2nc(SCC(=O)NCc3cccs3)c(C#N)cc2c1	5.7%	10µM*
Cc1ccccc1NC(=S)/C(=C(\[O-])c1ccc(C)c([N+](=O)[O-])c1)[n+]1ccccc1	-19.8%	-21.9%
CCc1cc2c(=O)[nH]c(Cc3ccc(Cl)cc3)nc2s1	5.1%	-9.6%
Cc1cccc(NC(=O)CSc2nc3c(oc4ccccc43)c(=O)n2C(C)C)c1	-4.1%	-24.9%
CC[C@@H]1CC(=O)N(SC[C@H](N)C(=O)O)C1=O	4.1%	-5.7%
Cc1cc(C(=O)CSc2nc3ccccc3[nH]2)c(C)n1Cc1ccco1	-1.2%	25.1µM*
CCCSc1oc(-c2ccco2)nc1S(=O)(=O)c1ccc(Cl)cc1	-25.5%	1.3%
OC[C@@H]1[C@@H](c2ccc(Cl)cc2)C(c2ccc(F)cc2)=NN1c1ccccc1	0.2%	25.1µM*
Cc1ccccc1Nc1sc(C(=O)c2ccc3c(c2)OCO3)c(N)c1S(=O)(=O)c1ccccc1	-3.2%	7.94µM*
COc1ccc(Oc2ncc3nc(-c4cccs4)c(=O)n(Cc4cccs4)c3n2)cc1	3.9%	7.94µM*
Cc1nc(SCC(=O)Nc2ccc(F)cc2)c(C#N)c(C)c1CC(=O)c1ccc(Br)cc1	-0.5%	u
C[C@@]12CCC(=O)C=C1C=CC1C2CC[C@]2(C)C1CC[C@@]21CCC(=O)O1 (stereo not given in full)	-0.6%	2.3%
CCOC(=O)c1sc(NC(=O)Nc2ccccc2F)nc1C	-3.4%	-7.4%
Cc1cc(-c2csc(N)n2)c(C)n1CCC(C)C	2.6%	25.1µM*
SMILES	Cruzain Triton	Cruzain inh noDet
CCOc1ccc(Oc2nc(NCC(C)C)nc(N3CCOCC3)n2)nn1	-0.6%	14.6%
COc1ccc(NC(=O)C2=C(C)Nc3nc(SCc4ccccc4)nn3C2c2cc(OC)ccc2OC)cc1 (stereo not given)	1.3%	-7.7%
Cc1cccc(C)c1NC1=NC2(CCCCC2)N=C(N)N1	2.5%	4.3%
CN(C)c1cc(-c2cccc(NS(C)(=O)=O)c2)ncn1	12.6µM*	15.8µM*
CC1Cc2ccccc2N1C(=O)CSc1ccccc1 (stereo not given)	-1.2%	-7.2%
O=C(CSc1ncc(S(=O)(=O)c2ccc(Br)cc2)c(=O)[nH]1)NCc1ccc(Cl)cc1	-14.2%	u
Cc1nn(-c2ccccc2)c(C)c1/C=N/NC(=O)CSc1nc2ccccc2c(=O)n1-c1ccc(Br)cc1	2.0%	15.8µM*
COc1ccccc1NC(=O)Cn1c(=O)n(CCc2c[nH]c3ccccc23)c(=O)c2cccnc21	-3.2%	20µM*
COc1ccc(-c2cc(C(=O)Oc3cccc(C)c3)c3cc(C)ccc3n2)cc1	-2.6%	0.8%
CCCCN(C)C(=O)CSc1nc2ccccc2nc1Cc1ccc(C)cc1	-9.3%	-11.0%
Oc1ccc2ccccc2c1/C=N/Nc1ccccc1	-6.1%	-7.4%
Cc1ccc(NS(=O)(=O)c2ccc3[nH]c4c(c3c2)CCCCC4)cc1	-12.8%	-6.5%
O=C(O)c1ccc(NC(=S)NC(NC(=O)c2ccco2)C(Cl)(Cl)Cl)cc1 (stereo not given)	-5.4%	9.3%
COc1ccc2ccccc2c1C1CC(=O)N2CN(C3CCCCC3)CSC2=C1C#N (stereo not given)	-14.9%	u
CCOc1ccccc1Nc1ncnc2c1c(-c1ccccc1)cn2-c1ccc(OC)cc1	0.6%	10µM*
Cc1ccc(S(=O)(=O)/N=C2/C=C(C3C(=O)CC(C)(C)CC3=O)C(=O)c3ccccc32)cc1	-5.6%	-16.0%
CC(=O)c1ccc(N2CCN(C(=O)CCS(=O)(=O)c3ccc4c(c3)oc(=O)n4C)CC2)cc1	-0.8%	-3.0%
Cc1cc(C)nc(N/N=C/c2ccccc2OCc2ccc([N+](=O)[O-])cc2)n1	-3.7%	-16.3%
Cc1ccccc1NC(=O)COC(=O)c1ccc(CSc2ccc(Cl)cc2)cc1	2.9%	10µM*
O=Cc1ccc(Cl)cc1	0.3%	6.0%
CC(C)(C)NC(=O)C(Cc1ccccc1)NS(=O)(=O)c1cccc2nsnc12 (stereo not given)	1.6%	4.1%
COc1ccc(NS(=O)(=O)c2ccc(NC(=S)NC(=O)c3ccc(Br)cc3)cc2)nn1	-6.5%	2.4%
NC(=S)N/N=C\c1c[nH]c2ccccc12	0.708µM*	0.316µM*
CC(=O)N1CCc2cc(CNS(=O)(=O)c3cccs3)ccc21	1.4%	-14.1%
Cc1cc(C(=O)Nc2nc(C)c(C(=O)N(C)C)s2)ccc1[N+](=O)[O-]	-4.4%	-4.5%
SMILES	Cruzain Triton	Cruzain inh noDet
COc1ccc(C=Nc2cccc3c(=O)[nH][nH]c(=O)c23)c2ccccc12	-10.4%	31.6µM*
O=C(N/N=C/c1ccc(OC(=O)c2cccs2)cc1)c1cccc(F)c1	-22.1%	20µM*
COc1ccc(C2=C(C)C(=O)N(Cc3ccc(C(=O)NCc4ccc(C)cc4)cc3)S2(=O)=O)cc1	-7.0%	-15.7%
Cc1cc(C)nc(SCc2cc(=O)c(OC(=O)c3ccco3)co2)n1	25.1µM*	u
O=S(=O)(Nc1cc(Sc2cccc3cccnc23)c(O)c2ccccc12)c1ccccc1	0.3%	3.16µM*
Cc1ccc(NC(=O)c2cccc(NC(=O)N3CCSc4ncccc43)c2)cc1Cl	-4.8%	-21.0%
Cc1cc(C(=O)CN2C(=O)NC(C)(c3cccc(Br)c3)C2=O)c(C)n1Cc1ccco1 (stereo not given)	-1.0%	31.6µM*
COc1cc(OC)cc(-n2nnc(-c3nc(-c4ccccc4Cl)no3)c2N)c1	-0.6%	-1.1%
CCOC(=O)Cc1csc(NC(=O)CSc2ncnc3c2cnn3-c2ccccc2Cl)n1	-8.2%	3.6%
O=C(Cn1c(=O)n(Cc2ccc(C(=O)NCc3ccc4c(c3)OCO4)cc2)c(=O)c2ccccc21)Nc1cccc(Cl)c1	-1.3%	3.98µM*
COC(=O)N[C@@H](CCc1ccccc1)[C@]1(C(=O)OC)CCCC1=O	1.7%	1.1%
Cc1no[n+]([O-])c1COc1ccc(/C=C(\C#N)C(N)=O)cc1	-6.1%	5.3%
CCOCCc1nn2c(=O)cc(COC(=O)c3ccccc3NC(=O)c3ccc(C)cc3)nc2s1	-0.3%	-5.3%
O=C(Cn1ncc2c3ccccc3n(Cc3ccccc3F)c2c1=O)NCc1ccccc1Cl	-1.0%	-3.3%
O=C(CSc1nc2ccc(Cl)cc2[nH]1)NC1CCCc2ccccc21 (stereo not given)	-10.2%	-1.1%
